The text below walks through data of PubChem BioAssay (NCI).

About 79,000 compounds went through this panel and 15% of them were active in at least one assay; those are over-represented in the sample as a whole. Unmarked numbers belong to inactive results. Calls of active or inactive are those of the source. Rule as the data show it: active = growth inhibition above about 70%; inactive = the rest.

Test [1] in a line: NCI Yeast Anticancer Drug Screen. Data for the rad50 strain (AID 155).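 Also: 0% = growth of vehicle-only cultures of the same strain.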 To be noted: S. cerevisiae rad50 strain growth inhibition; at 50.0 µM; active compounds read high. Put shortly: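 Cells are treated with compound, grown, and their growth is then scored against vehicle-only cultures of the same repair-deficient yeast strain.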
Test [2] in a line: NCI Yeast Anticancer Drug Screen. Data for the mec2-1 strain (AID 157). To be noted: S. cerevisiae mec2-1 strain, at 50.0 µM, active compounds read high. Put shortly:
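Each compound was tested on mec2-1 yeast, a strain altered in DNA damage repair or cell cycle control. Growth inhibition is reported relative to vehicle.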

The nature of test [3]: NCI Yeast Anticancer Drug Screen. Data for the sgs1 mgt1 strain (AID 161).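 Also: 0% = growth of cultures given vehicle only.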 To be noted: S. cerevisiae sgs1 mgt1 strain, at 50.0 µM, active compounds read high. In outline:
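Test agents were incubated with a DNA-repair-mutant yeast strain. Growth was then read and compared against vehicle-treated controls.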

Test [4] is described as follows: NCI Yeast Anticancer Drug Screen. Data for the cln2 rad14 strain (AID 165).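 Also: 0% = growth equal to vehicle treated cultures.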 To be noted: S. cerevisiae cln2 rad14 strain, at 50.0 µM, active compounds read high. Put shortly:
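Test compounds were added to cln2 rad14 yeast cultures; inhibition of growth was then determined by comparison with vehicle treatment.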

The nature of test [5]: NCI Yeast Anticancer Drug Screen. Data for the bub3 strain (AID 167). The settings on record: S. cerevisiae bub3 mutant strain, at 50.0 µM, active compounds read high. In outline:
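Part of a panel of yeast mutants defective in DNA damage repair or cell cycle regulation. Each strain is grown with compound, and inhibition is calculated relative to solvent-treated cultures.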

A short description of test [6]: NCI Yeast Anticancer Drug Screen. Data for the mlh1 rad18 strain (AID 175). The settings on record: S. cerevisiae mlh1 rad18 strain growth inhibition; at 50.0 µM; active compounds read high. Put shortly:
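Inhibition values reflect reduced growth of mutant yeast versus vehicle-treated controls following compound exposure; the mutations affect DNA damage repair.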

`CC1CC(Cc2ccccc2CC2CC(C)OC2=O)C(=O)O1` (stereo not drawn): the growth inhibition in test [1] was 6.95%; in test [2] it was 12.6%; in test [3], -0.1%; in test [4] it was 10.8%; in test [5], 10.8%; in test [6], 22.9%.

In the case of `NC(=Nc1ccc([N+](=O)[O-])cc1)c1ccccc1`, the growth inhibition in test [1] is 6.95%; in test [2], 1.6%; in test [3], -4.05%; in test [4], -11.9%; in test [5] it was 8.3%; in test [6] it was 9.65%.

In the case of `CCOC(=O)/C(=N/O)c1ccccn1`, the growth inhibition in test [1] is 0.4%; in test [2], -8.65%; in test [3], -4.35%; in test [4], 16.2%; in test [5], -5.35%; in test [6], -3.8%.

As to `O=C(O)C(O)C(O)C(O)C(O)C(=O)O` (stereo not drawn), the growth inhibition in test [1] was 7.35%; in test [2], -13.1%; in test [3] it was 12%; in test [4] it was -1.55%; in test [5], -5.1%; in test [6], 3.15%.

In the case of `Cc1cc(-c2ccccc2)cc(C[n+]2ccccc2)[n+]1-c1ccccn1`, the growth inhibition in test [1] is 12.8%; in test [2], 6.2%; in test [3], 9.2%; in test [4], -3.8%; in test [5] it was 2.2%; in test [6], 18.9%.

Regarding `O=C(/C=C/c1ccccc1)NC(=S)Nc1cc(Cl)ccc1O`, the growth inhibition in test [1] is 2.55%; in test [2] it was 7.8%; in test [3], 6.25%; in test [4], 5.5%; in test [5] it was 12.7%; in test [6], 6.85%.

For `N[C@@H](CCC(=O)NC(Cc1ccccc1)C(=O)NCP(=O)(O)O)C(=O)O` (stereo partly drawn), the growth inhibition in test [1] is -60.9%; in test [2], -17.9%; in test [3] it was -45.9%; in test [4], -1.75%; in test [5], -10.5%; in test [6], -55.4%.

In the case of `CCN(CC)CCCC(C)NC(=O)c1ccc2c(c1O)C(=O)c1ccccc1C2=O` (stereo not drawn), the growth inhibition in test [1] is 64%; in test [2], -7.75%; in test [3], 65.6%; in test [4] it was 58.5%; in test [5], 30.1%; in test [6] it was 84.6% (active).

With `CCNC(=O)CCC(NS(=O)(=O)c1ccc(NC(=O)c2ccc(Cl)cc2)cc1)C(=O)O` (stereo not drawn), the growth inhibition in test [1] is 0.8%; in test [2], -4.95%; in test [3] it was -26%; in test [4], -4.6%; in test [5], 0.1%; in test [6], -1.9%.

As to `O=[N+]([O-])c1ccccc1C(Nc1nncs1)Nc1nncs1`, the growth inhibition is 17.3% in test [1]; 22.5% in test [2]; 41.5% in test [3]; -6.05% in test [4]; -3.3% in test [5]; 2.3% in test [6].

As to `Cc1cc(C)c(NC(=O)c2c(Cl)c(Cl)c(Cl)c(Cl)c2C(=O)O)c(C)c1`, the growth inhibition in test [1] was -4.9%; in test [2], -4.45%; in test [3] it was 0.05%; in test [4], -51.3%; in test [5], 5.5%; in test [6], 0.3%.

As for `CC1=CC(=O)C(C(C)C)=CC1=Nc1ccc(N(C)C)cc1`, the growth inhibition in test [1] is -24.9%; in test [2], -26.3%; in test [3], -12.4%; in test [4] it was -33%; in test [5] it was 42.4%; in test [6] it was -12.3%.

`CCc1c([N+](=O)[O-])cc(C(C)(C)C)c(OC)c1[N+](=O)[O-]`: the growth inhibition is -9.05% in test [1]; -9.75% in test [2]; 0.6% in test [3]; -17.6% in test [4]; 20.2% in test [5]; -31.6% in test [6].

In the case of `Cc1cc2ccccc2c[n+]1C1CCc2ccccc2C1=O` (stereo not drawn), the growth inhibition was 7.1% in test [1]; 5.6% in test [2]; 30.6% in test [3]; 24% in test [4]; 3.4% in test [5]; 20.2% in test [6].

`CC(C)C(C(=O)O)N(C)C(=O)c1cnc2ccccc2n1` (stereo not drawn): the growth inhibition was 9.1% in test [1]; -1.2% in test [2]; -0.6% in test [3]; 22.9% in test [4]; 17.6% in test [5]; -6.2% in test [6].

With `N#C/C(=C/C=C/c1ccccc1)c1ccc([N+](=O)[O-])cc1`, the growth inhibition in test [1] is 22%; in test [2], 23.4%; in test [3], 24.8%; in test [4], -8.2%; in test [5], 36.5%; in test [6], 18.9%.

Take `Cc1ccc(C(=O)CC(C#N)c2ccccc2)cc1` (stereo not drawn): the growth inhibition in test [1] is 25.6%; in test [2] it was 17.4%; in test [3] it was 13.4%; in test [4] it was 18.1%; in test [5], 5.55%; in test [6], 12.7%.

As to `Cc1ccccc1C(=O)OCC(=O)c1ccc(-c2ccccc2)cc1`, the growth inhibition was -17.6% in test [1]; -9.4% in test [2]; -1.35% in test [3]; -37.5% in test [4]; 14% in test [5]; -20.7% in test [6].

Regarding `NC(=O)N/N=C/c1cccc2ccccc12`, the growth inhibition in test [1] is 24.2%; in test [2], 9.05%; in test [3] it was -8.8%; in test [4], 6.35%; in test [5], 4.05%; in test [6], -0.7%.

For the compound `NCCCC(NC(=O)CCCCCCCCN=C(N)N)C(O)CCCCCCCCN=C(N)N` (stereo not drawn), the growth inhibition in test [1] was 20.9%; in test [2] it was 14.8%; in test [3] it was 4.55%; in test [4], -6.8%; in test [5], 22.3%; in test [6] it was 0.75%.

On to `CCOC1=CC(=O)C(=O)c2ccccc21`, for which the growth inhibition was -1.05% in test [1]; -10.2% in test [2]; -5.8% in test [3]; -17.7% in test [4]; -0.55% in test [5]; 10.3% in test [6].

Turning to `COC(=O)/C(=C/c1ccccc1)N(C(C)=O)C(C)=O`, the growth inhibition was 0.05% in test [1]; -1.6% in test [2]; 10.3% in test [3]; -1.5% in test [4]; 13.4% in test [5]; 8.5% in test [6].

As to `CS(=O)(=O)OC[C@@H](O)[C@@H](O)COS(C)(=O)=O`, the growth inhibition in test [1] was -2.15%; in test [2] it was 7.4%; in test [3], -1.85%; in test [4] it was -57.1%; in test [5], 3.55%; in test [6], -6.85%.

As for `c1cc2c([nH]1)CCCC2`, the growth inhibition in test [1] was 12.5%; in test [2], 14.3%; in test [3], 2.45%; in test [4], 21.1%; in test [5] it was 23.6%; in test [6], 13.9%.

With `CC1CCC2(OC1)OC1CC3C4CCC5CC(O)CCC5(C)C4CC(=O)OC3(C)C1C2C` (stereo not drawn), the growth inhibition in test [1] was -10.8%; in test [2] it was -23.6%; in test [3], -14.8%; in test [4], -7.35%; in test [5], -25%; in test [6], 2.2%.

For the compound `CC1CCCC1N` (stereo not drawn), the growth inhibition is -13.7% in test [1]; -12.5% in test [2]; -24.5% in test [3]; -27.1% in test [4]; -5.85% in test [5]; -7.5% in test [6].

Regarding `O=c1cc(-c2ccccc2)[nH]c2ncccc12`, the growth inhibition in test [1] is -37.5%; in test [2], -48.6%; in test [3] it was -37.1%; in test [4], -9.4%; in test [5], -19.8%; in test [6], -65.8%.

Take `Cc1cc(=O)n(-c2cncc(Br)c2)[nH]1`: the growth inhibition in test [1] was 1.5%; in test [2], 2.05%; in test [3] it was 1.5%; in test [4], -17.5%; in test [5] it was 12.4%; in test [6], 7.75%.

As to `CC(C)(C)c1cc(-c2cc(C(C)(C)C)n(-c3ccccc3)n2)nn1-c1ccccc1`, the growth inhibition in test [1] was -22.6%; in test [2], -26.9%; in test [3], -17.3%; in test [4], 16%; in test [5] it was -31.4%; in test [6] it was -27.2%.

As for `CN/N=C(/CC(=O)c1sc(NNC(C)=O)nc1C)C(=O)Nc1ccc(OC)cc1OC`, the growth inhibition in test [1] is 15.7%; in test [2], -14.5%; in test [3], 3.2%; in test [4], 15.4%; in test [5], 15%; in test [6], -2.15%.

In the case of `NC(=O)C(=CNC(=S)Nc1ccc(S(N)(=O)=O)cc1)C(N)=O`, the growth inhibition in test [1] was -10.1%; in test [2], -31.1%; in test [3], -16.4%; in test [4] it was 2.9%; in test [5] it was -10.4%; in test [6], 0.5%.

As for `N#C/C(=C\c1ccc2ccccc2c1)c1ccccc1`, the growth inhibition in test [1] is 37.9%; in test [2] it was 14.9%; in test [3], 12.8%; in test [4], 17%; in test [5], 25.7%; in test [6], 52%.

On to `CC1(COc2ccccc2)NC(=O)c2ccccc2O1` (stereo not drawn), for which the growth inhibition in test [1] is -5.85%; in test [2], -13.4%; in test [3], 10.6%; in test [4] it was -46.2%; in test [5], 0.85%; in test [6], -6.25%.

As for `C=CC[Si](CC=C)(CC=C)OCC`, the growth inhibition in test [1] was 22.5%; in test [2], -17.6%; in test [3] it was 4.05%; in test [4], 7%; in test [5] it was -6%; in test [6], 17.4%.

With `CCC(CC)C(=O)OCCCC1CCCO1` (stereo not drawn), the growth inhibition in test [1] was 12.9%; in test [2], 2.9%; in test [3], 7.9%; in test [4], -3.25%; in test [5], -3.95%; in test [6], 0.6%.

Consider `CCOC(=O)CSc1[nH]c2nc(C)nc(Cl)c2c1C#N`, for which the growth inhibition is -20.7% in test [1]; 8.3% in test [2]; -5.2% in test [3]; -6.65% in test [4]; -3.45% in test [5]; 16.6% in test [6].

Turning to `CC(=O)c1cccc(N2COC(C)(C)c3nc4ccccc4n3C2)c1`, the growth inhibition in test [1] is 5.9%; in test [2], -9.85%; in test [3] it was -20.1%; in test [4] it was 12.8%; in test [5], -19.9%; in test [6], -0.05%.

On to `O=C(O)CCc1nc2ccccc2[nH]1`, for which the growth inhibition is -9.3% in test [1]; -4.9% in test [2]; -23.8% in test [3]; 39.1% in test [4]; -43.9% in test [5]; -1% in test [6].
